ChEMBL document CHEMBL1961873, “Compounds: GSK PKIS; Assays: Nanosyn kinase panel” (2012)

What was measured:
[1] = molecular target: T1, Serine/threonine-protein kinase Nek9 (Homo sapiens) (UniProt Q8TD19); conditions: at 1 µM;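 also: each value is a mean percent inhibition of NEK9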
T1 sequence (whole entry): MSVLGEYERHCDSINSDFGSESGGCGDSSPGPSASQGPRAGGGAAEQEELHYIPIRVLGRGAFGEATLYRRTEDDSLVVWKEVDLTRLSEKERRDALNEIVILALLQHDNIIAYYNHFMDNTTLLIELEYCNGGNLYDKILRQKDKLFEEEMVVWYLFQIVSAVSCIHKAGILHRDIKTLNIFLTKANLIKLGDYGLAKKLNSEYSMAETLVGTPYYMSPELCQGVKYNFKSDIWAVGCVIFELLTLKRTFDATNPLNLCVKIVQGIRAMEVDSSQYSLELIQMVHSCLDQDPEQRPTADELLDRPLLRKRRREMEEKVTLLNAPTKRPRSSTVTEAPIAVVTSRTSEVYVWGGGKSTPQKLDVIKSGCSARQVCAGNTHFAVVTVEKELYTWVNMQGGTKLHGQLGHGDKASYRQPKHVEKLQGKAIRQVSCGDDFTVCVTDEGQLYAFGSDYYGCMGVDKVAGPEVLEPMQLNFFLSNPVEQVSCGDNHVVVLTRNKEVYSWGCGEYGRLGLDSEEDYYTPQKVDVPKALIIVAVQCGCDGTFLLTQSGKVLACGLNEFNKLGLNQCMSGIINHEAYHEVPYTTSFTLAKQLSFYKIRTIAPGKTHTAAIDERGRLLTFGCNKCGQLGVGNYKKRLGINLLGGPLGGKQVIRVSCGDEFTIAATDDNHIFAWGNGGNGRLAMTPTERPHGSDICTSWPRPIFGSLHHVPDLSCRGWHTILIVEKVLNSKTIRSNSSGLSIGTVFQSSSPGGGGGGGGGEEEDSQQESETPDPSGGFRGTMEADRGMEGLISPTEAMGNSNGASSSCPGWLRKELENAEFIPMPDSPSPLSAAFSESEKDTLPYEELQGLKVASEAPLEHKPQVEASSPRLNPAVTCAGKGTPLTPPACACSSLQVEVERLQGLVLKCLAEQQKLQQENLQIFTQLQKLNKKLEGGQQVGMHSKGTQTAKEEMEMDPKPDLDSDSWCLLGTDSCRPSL

[2] = molecular target: Serine/threonine-protein kinase PLK1 (Homo sapiens) (UniProt P53350); conditions: at 0.1 µM
[3] = molecular target: Serine/threonine-protein kinase PLK1 (Homo sapiens) (UniProt P53350); conditions: at 1 µM
[4] = molecular target: T2, Dual specificity protein kinase TTK (Homo sapiens) (UniProt P33981); conditions: at 0.1 µM
T2 sequence (whole entry): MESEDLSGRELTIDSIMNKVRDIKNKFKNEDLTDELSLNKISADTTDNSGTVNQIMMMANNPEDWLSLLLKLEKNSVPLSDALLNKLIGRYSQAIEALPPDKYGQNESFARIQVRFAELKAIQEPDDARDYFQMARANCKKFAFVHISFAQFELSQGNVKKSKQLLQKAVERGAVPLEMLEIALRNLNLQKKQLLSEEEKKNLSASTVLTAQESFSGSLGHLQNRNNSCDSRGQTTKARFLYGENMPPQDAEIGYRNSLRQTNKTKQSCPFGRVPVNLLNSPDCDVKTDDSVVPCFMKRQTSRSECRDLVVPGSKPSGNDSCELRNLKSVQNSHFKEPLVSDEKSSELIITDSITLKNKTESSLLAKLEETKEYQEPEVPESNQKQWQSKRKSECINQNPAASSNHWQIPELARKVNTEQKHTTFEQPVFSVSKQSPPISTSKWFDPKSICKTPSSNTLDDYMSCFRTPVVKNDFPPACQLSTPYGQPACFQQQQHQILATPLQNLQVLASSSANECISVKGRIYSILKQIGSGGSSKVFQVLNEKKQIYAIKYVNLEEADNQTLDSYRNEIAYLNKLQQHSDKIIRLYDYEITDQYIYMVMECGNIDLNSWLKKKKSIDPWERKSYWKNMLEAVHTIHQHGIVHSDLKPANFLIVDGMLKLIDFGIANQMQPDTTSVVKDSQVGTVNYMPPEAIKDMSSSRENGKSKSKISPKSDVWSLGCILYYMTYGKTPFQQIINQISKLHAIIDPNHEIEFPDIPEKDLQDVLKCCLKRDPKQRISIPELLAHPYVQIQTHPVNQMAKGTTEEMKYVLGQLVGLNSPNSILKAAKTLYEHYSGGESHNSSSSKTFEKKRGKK

[5] = system: T3, Receptor-type tyrosine-protein kinase FLT3 (Homo sapiens), P36888 [D835Y]; conditions: at 1 µM
T3 sequence (whole entry): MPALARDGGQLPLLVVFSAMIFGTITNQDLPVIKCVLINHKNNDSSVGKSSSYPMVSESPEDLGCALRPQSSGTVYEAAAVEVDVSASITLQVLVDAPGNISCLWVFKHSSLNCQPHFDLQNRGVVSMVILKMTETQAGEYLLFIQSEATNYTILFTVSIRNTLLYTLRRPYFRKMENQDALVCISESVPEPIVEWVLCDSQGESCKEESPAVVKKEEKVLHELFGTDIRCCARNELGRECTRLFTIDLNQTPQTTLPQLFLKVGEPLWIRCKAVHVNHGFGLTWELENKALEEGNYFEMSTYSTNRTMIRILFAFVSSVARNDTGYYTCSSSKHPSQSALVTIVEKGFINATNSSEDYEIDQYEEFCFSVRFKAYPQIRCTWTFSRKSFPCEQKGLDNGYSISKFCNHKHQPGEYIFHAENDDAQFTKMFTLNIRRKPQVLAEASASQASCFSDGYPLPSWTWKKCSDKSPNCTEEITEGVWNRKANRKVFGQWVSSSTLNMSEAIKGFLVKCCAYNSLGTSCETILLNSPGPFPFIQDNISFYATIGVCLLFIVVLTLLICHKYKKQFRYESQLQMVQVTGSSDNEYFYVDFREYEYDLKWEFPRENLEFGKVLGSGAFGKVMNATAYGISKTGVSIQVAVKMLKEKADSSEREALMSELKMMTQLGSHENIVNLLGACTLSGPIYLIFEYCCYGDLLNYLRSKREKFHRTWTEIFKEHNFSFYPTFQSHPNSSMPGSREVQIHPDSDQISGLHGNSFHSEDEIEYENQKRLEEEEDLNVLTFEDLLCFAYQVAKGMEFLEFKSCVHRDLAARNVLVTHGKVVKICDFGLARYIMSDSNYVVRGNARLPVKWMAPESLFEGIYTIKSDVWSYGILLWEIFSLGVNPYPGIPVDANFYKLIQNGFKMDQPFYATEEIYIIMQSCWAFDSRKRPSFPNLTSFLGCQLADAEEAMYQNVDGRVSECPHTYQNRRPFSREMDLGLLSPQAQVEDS

[6] = molecular target: Vascular endothelial growth factor receptor 3 (Homo sapiens) (UniProt P35916); conditions: at 0.1 µM
[7] = molecular target: Vascular endothelial growth factor receptor 3 (Homo sapiens) (UniProt P35916); conditions: at 1 µM
[8] = molecular target: Macrophage colony-stimulating factor 1 receptor (Homo sapiens) (UniProt P07333); conditions: at 0.1 µM
[9] = molecular target: Macrophage colony-stimulating factor 1 receptor (Homo sapiens) (UniProt P07333); conditions: at 1 µM
[10] = molecular target: Tyrosine-protein kinase Fyn (Homo sapiens) (UniProt P06241); conditions: at 0.1 µM
[11] = molecular target: Tyrosine-protein kinase Fyn (Homo sapiens) (UniProt P06241); conditions: at 1 µM
[12] = molecular target: Tyrosine-protein kinase HCK (Homo sapiens) (UniProt P08631); conditions: at 0.1 µM
[13] = molecular target: Tyrosine-protein kinase HCK (Homo sapiens) (UniProt P08631); conditions: at 1 µM
[14] = molecular target: Insulin-like growth factor 1 receptor (Homo sapiens) (UniProt P08069); conditions: at 0.1 µM
[15] = molecular target: Insulin-like growth factor 1 receptor (Homo sapiens) (UniProt P08069); conditions: at 1 µM
[16] = molecular target: Insulin receptor (Homo sapiens) (UniProt P06213); conditions: at 0.1 µM
[17] = molecular target: Insulin receptor (Homo sapiens) (UniProt P06213); conditions: at 1 µM
[18] = molecular target: Insulin receptor-related protein (Homo sapiens) (UniProt P14616); conditions: at 0.1 µM
[19] = molecular target: Insulin receptor-related protein (Homo sapiens) (UniProt P14616); conditions: at 1 µM
[20] = molecular target: T4, Tyrosine-protein kinase ITK/TSK (Homo sapiens) (UniProt Q08881); conditions: at 0.1 µM;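 also: mean percent inhibition of ITK from the GSK PKIS screen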
T4 sequence (whole entry): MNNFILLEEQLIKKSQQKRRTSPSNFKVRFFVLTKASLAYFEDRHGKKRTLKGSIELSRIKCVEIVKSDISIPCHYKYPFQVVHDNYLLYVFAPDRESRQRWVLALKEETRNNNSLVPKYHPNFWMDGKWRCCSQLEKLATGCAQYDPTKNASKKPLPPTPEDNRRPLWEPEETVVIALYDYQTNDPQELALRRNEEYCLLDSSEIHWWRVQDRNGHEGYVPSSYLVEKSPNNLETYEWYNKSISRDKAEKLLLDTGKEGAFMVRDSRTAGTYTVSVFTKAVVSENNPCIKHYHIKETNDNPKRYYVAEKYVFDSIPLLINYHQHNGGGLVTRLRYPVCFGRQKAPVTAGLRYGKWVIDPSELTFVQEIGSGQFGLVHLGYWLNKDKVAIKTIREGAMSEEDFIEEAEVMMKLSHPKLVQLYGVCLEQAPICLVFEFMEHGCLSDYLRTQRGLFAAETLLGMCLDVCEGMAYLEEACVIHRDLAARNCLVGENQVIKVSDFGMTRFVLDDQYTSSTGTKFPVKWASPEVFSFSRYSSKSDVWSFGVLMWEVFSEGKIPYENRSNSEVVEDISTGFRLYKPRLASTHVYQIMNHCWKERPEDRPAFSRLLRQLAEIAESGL

Sequence of Tyrosine-protein kinase HCK (Homo sapiens) (P08631 2-526 limits assumed): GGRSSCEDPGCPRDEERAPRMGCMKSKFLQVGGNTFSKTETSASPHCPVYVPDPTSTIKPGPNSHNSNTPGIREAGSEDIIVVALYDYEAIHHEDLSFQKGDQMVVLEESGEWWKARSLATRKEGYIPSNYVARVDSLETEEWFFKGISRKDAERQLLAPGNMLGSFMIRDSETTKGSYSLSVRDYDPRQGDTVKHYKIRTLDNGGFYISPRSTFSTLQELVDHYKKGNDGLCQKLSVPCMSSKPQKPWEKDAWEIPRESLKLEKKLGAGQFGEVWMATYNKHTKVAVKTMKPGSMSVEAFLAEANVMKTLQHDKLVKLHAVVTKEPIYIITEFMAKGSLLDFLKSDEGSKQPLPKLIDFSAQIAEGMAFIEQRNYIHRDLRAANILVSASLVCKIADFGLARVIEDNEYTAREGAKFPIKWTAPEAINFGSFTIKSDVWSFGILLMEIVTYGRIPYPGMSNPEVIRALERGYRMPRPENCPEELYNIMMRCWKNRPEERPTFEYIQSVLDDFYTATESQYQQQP
Sequence of Serine/threonine-protein kinase PLK1 (Homo sapiens) (P53350 whole entry): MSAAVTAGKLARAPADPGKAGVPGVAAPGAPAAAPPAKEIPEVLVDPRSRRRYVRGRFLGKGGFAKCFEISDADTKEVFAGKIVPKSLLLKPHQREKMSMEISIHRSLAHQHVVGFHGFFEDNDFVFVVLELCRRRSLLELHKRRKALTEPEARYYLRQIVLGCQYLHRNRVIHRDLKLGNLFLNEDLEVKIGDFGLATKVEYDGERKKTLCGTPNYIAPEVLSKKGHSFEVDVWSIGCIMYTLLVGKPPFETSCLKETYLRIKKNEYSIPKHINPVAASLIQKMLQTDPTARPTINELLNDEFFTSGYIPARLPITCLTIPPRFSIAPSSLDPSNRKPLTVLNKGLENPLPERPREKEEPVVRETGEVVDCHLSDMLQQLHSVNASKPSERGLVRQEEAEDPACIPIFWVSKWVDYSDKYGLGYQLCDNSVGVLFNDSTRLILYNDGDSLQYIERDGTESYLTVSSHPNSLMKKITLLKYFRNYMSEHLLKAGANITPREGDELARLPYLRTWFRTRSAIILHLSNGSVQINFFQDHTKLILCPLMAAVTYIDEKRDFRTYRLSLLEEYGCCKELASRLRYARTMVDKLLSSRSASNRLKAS
Sequence of Insulin-like growth factor 1 receptor (Homo sapiens) (P08069 31-736 limits assumed): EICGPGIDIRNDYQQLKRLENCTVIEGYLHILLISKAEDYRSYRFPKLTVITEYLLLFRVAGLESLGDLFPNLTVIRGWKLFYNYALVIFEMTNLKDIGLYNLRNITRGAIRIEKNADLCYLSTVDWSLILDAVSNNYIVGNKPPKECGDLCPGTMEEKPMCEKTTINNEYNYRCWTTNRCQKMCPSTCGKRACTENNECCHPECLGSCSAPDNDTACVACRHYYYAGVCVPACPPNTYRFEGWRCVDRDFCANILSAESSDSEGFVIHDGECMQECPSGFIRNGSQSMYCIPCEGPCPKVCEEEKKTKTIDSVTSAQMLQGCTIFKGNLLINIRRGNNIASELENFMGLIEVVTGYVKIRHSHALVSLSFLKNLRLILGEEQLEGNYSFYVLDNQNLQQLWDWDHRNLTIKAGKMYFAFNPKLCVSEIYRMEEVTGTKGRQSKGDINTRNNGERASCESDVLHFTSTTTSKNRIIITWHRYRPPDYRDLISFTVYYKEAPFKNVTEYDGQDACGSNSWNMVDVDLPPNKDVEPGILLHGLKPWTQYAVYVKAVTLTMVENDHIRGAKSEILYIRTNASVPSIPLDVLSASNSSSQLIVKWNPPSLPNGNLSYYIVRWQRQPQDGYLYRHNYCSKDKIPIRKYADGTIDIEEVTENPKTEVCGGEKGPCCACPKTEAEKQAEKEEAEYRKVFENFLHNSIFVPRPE
Sequence of Insulin-like growth factor 1 receptor (Homo sapiens) (P08069 741-1367 limits assumed): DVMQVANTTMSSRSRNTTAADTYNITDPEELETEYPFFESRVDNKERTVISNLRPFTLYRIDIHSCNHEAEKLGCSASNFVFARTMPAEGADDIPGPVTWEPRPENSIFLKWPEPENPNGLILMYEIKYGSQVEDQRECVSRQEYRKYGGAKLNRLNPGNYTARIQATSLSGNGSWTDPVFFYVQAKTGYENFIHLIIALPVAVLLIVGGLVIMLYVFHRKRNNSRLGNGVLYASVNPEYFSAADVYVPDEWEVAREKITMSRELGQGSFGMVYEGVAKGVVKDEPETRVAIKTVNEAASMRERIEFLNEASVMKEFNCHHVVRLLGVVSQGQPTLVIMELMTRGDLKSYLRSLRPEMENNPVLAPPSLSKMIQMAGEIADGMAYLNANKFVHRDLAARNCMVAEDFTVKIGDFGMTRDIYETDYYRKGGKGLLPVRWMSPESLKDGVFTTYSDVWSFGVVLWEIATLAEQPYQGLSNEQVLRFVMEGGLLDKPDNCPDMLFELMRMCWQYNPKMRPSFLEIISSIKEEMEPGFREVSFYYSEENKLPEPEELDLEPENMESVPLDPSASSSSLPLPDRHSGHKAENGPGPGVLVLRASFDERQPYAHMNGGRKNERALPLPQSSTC
Sequence of Tyrosine-protein kinase Fyn (Homo sapiens) (P06241 2-537 limits assumed): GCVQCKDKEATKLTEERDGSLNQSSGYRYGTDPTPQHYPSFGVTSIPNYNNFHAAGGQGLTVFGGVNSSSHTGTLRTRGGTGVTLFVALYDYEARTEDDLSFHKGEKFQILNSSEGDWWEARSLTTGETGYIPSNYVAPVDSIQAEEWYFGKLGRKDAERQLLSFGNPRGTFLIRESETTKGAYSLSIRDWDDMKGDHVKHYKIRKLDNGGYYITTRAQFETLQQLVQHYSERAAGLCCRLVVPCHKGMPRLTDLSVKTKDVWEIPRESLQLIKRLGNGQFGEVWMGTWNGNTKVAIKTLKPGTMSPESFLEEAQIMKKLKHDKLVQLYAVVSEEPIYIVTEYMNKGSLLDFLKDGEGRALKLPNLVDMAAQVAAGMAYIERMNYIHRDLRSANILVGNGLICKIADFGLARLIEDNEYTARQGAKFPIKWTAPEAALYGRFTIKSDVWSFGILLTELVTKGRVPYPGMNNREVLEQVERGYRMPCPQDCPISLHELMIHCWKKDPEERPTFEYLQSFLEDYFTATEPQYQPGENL
Sequence of Macrophage colony-stimulating factor 1 receptor (Homo sapiens) (P07333 whole entry): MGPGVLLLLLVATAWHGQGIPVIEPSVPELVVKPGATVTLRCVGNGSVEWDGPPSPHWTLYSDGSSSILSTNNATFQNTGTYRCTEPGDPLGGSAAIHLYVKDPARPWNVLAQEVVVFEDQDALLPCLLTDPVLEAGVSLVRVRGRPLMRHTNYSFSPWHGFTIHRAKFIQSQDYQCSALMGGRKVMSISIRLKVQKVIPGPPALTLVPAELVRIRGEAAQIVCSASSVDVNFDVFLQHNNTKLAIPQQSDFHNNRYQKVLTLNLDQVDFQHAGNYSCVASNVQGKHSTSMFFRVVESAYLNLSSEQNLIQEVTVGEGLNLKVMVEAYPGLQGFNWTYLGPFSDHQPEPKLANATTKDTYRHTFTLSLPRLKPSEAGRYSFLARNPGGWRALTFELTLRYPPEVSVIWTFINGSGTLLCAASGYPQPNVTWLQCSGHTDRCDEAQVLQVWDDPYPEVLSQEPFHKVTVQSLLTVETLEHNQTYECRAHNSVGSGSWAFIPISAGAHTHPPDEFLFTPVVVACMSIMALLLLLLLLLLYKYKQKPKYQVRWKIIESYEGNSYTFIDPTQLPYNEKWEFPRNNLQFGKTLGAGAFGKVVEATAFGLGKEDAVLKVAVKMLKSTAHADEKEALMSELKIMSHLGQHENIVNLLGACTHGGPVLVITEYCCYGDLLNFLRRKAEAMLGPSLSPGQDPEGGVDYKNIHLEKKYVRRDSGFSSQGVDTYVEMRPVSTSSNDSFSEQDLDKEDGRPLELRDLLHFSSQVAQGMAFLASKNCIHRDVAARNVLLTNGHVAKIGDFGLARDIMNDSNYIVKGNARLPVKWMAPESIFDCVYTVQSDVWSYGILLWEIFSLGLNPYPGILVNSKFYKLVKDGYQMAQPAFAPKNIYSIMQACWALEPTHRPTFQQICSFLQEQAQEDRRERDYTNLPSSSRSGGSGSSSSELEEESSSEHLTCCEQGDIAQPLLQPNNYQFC

SMILES | inhibition [1] [%] | inhibition [2] [%] | inhibition [3] [%] | inhibition [4] [%] | inhibition [5] [%] | inhibition [6] [%] | inhibition [7] [%] | inhibition [8] [%] | inhibition [9] [%] | inhibition [10] [%] | inhibition [11] [%] | inhibition [12] [%] | inhibition [13] [%] | inhibition [14] [%] | inhibition [15] [%] | inhibition [16] [%] | inhibition [17] [%] | inhibition [18] [%] | inhibition [19] [%] | inhibition [20] [%]
COc1cc2ncn(-c3cc(OCc4ccccc4C(F)(F)F)c(C(C)=O)s3)c2cc1OC | 5.55 | 20.5 | 67.7 | 6.18 | 2.27 | 3.53 | 5.96 | 0.38 | 10.8 | 1.85 | 8.03 | 5.79 | 9.81 | -2.34 | 1.09 | -1.39 | -0.63 | 5 | 3.18 | 0.57
O=C(NCC1CC1)c1ccc(-c2cccc(C(=O)NC3CC3)c2)cc1 | -2.12 | 1.33 | -0.14 | 2.34 | 4.69 | 1.32 | 1.97 | 1.67 | 5.35 | 1.58 | 2.23 | 2.5 | 7.59 | 2.46 | 4.73 | 1.73 | 3.95 | 1.19 | 2.93 | 1.15
CN(C)CCOc1ccc(-c2cc(-c3ccc4c(c3)CCC4=NO)c(-c3ccncc3)o2)cc1 | -0.58 | 1.65 | -0.86 | 1.31 | -3.1 | -0.84 | -0.94 | -3.24 | -0.1 | 1.29 | 8 | -2.29 | 2.91 | -3.2 | 0.2 | 3.17 | 1.94 | -1.33 | -1.94 | -1.36
C/C(Nc1ccc(S(N)(=O)=O)cc1)=C1/C(=O)Nc2ccccc21 | 1.67 | -0.74 | -0.72 | 8.06 | 46.8 | 7.83 | 32.9 | 12.1 | 50.6 | 1.2 | 2.57 | -0.82 | 6.24 | 0.12 | 9.94 | 2.85 | 12.7 | -2.56 | -0.64 | -0.1
COc1ccc(-c2ccc3c(NC(=O)C4CC4)n[nH]c3n2)cc1 | 3.42 | 3.2 | 0.74 | 5.12 | 5.49 | 1.77 | 1.31 | 1.02 | 1.62 | 1.9 | 4 | -0.93 | 5.16 | 1.17 | 0.43 | 1.07 | 3.1 | 0.55 | 0.43 | 0.61
NCc1ccc(-n2c(-c3nonc3N)nc3cnccc32)cc1 | 6.1 | 3.75 | 3.27 | 19.4 | 6.04 | 6.13 | 7.01 | 12.5 | 49.6 | 1.24 | 0.2 | 6.26 | 10.4 | 5.71 | 8.21 | 8.46 | 8.17 | 3.81 | 2.5 | 1.67
